In ChEMBL document CHEMBL3988442, “University of Dundee, Small-Polar-MMV Screening Library” (2021):
The whole screen tested about 48,000 compounds, of which about 13,000 (27%) showed an effect of 50% or more. The list shows a part of the results.

test system: Wolbachia pipientis; assay: Anti-Wolbachia Cell-Based Screen; format: functional; set-up: scale not given: in the data most compounds retested in dose-response had high values; conditions: 5 µM

Compound | Percent Effect
CC(C)c1nccn1C1CCCN(C(=O)c2cccc3c2OCO3)C1 (stereo unspecified) | -5.15%
CC(C)CN1CCCn2nc(CNC(=O)Cc3cccc(O)c3)cc2C1 | 6.027%
CCC(=O)N(CC)CCc1nccs1 | -20.38%
Cn1nnc2c1CCN(Cc1ccco1)C2COCc1ccccc1.O=C(O)C(F)(F)F (stereo unspecified) | 30.71%
CC(=O)N1CCC2(CC1)CN(CC1CC1)c1ccc(F)cc12 | 110.5%
N[C@H]1CN(C(=O)c2ccc(Cl)cc2F)C[C@@H]1C1CC1 | -16.98%
OCC1(O)CCCN(Cc2noc(-c3ccccc3)n2)C1 (stereo unspecified) | 97.27%
CS(=O)(=O)c1ccc(NC(=O)CSC(F)(F)F)cn1 | 0.5317%
CN(C)c1nccc(N(C)C2CCCCC2)n1 | -7.043%
Cc1ccc(F)c(OC2(C(=O)O)CCN(C(=O)c3ccco3)CC2)c1 | -23.64%
O=C(Cn1cnc2cc3c(cc21)OCCCO3)NC1CCCC1 | 88.37%
CCc1nc(CN2CCCN(C(=O)C(C)n3ccnc3)CC2)cs1 (stereo unspecified) | 0.184%
Nc1ccnc(N2CCC(CCc3ccccc3)(C(=O)O)CC2)n1 | -1.622%
O=C1CN(CC[C@@H](O)c2ccccc2)CCN1c1ccccc1Cl | -4.837%
O=C(NCc1ccccc1CN1CCCC1)Nc1cccnc1 | 1.889%
CC(=O)NCC[C@H]1CC(C)(C)Oc2ccccc21 | 133.5%
COC[C@@]12CC[C@@H](N3CCOCC3)C[C@H]1CCN(c1ncccc1C)C2 | -3.262%
CSCc1noc(C2CCC(=O)N(CCc3ccccc3)C2)n1 (stereo unspecified) | -4.988%
Cc1nnc(CN2C[C@H](NC(=O)CC3CCCC3)[C@@H](C3CC3)C2)s1 | -5.316%
Cc1cccc(C(=O)Nc2ccc(OC3CCOCC3)c(C)c2)n1 | 4.017%
c1ccc(Cc2nc(C3CC3)nn2-c2ccc3c(c2)OCCO3)nc1 | 5.106%
Cc1ccc(-c2cc(C)nc(C3CCCN3S(C)(=O)=O)n2)cc1 (stereo unspecified) | 112.5%
CC(C)CC(C(=O)N1CCCSCC1)N1CCCCC1=O (stereo unspecified) | -10.63%
Cc1ccc(C)c(-n2ncc(C(=O)N(C)CCc3ccccn3)c2N)c1 | 159.7%
Cc1ccoc1CNCc1nnc2n1CCCC2C(F)(F)F (stereo unspecified) | -14.27%
N#Cc1ccc(N2CCCN(C(=O)CC3CCCO3)CC2)cc1 (stereo unspecified) | 5.693%

Compound | Percent Effect
Cc1ccccc1CN(C)C(=O)Cn1nc(-c2ccc(F)cc2)oc1=O | -30.13%
CCCS(=O)(=O)N1CCN(c2ccnc(N3CCCC3)n2)CC1 | 2.468%
Cc1nnc(CN2CCOC(c3ccc(Cl)cc3)C2)o1 (stereo unspecified) | -9.345%
CCc1c(C)nc2ccccc2c1N1CCC(NC(C)=O)CC1 | 12.09%
Cc1[nH]c(=O)[nH]c(=O)c1CN1CCCC(CCc2ccc(F)c(F)c2)C1 (stereo unspecified) | 8.003%
CC(NS(C)(=O)=O)C(=O)Nc1ccc2oc(C3CC3)nc2c1 (stereo unspecified) | -12.46%
Cc1nnc2n1CCN(CC(=O)NC(C)c1cc3ccccc3o1)C2 (stereo unspecified) | -0.5236%
Cn1cc(N2CCCC(Nc3ccc4c(c3)CCCO4)C2=O)cn1 (stereo unspecified) | 3.281%
CC(C)(C)OC(=O)NC1CCCN(Cc2cccs2)C1 (stereo unspecified) | 5.758%
FC(F)(F)c1cc(C2CCNCC2)nc(-c2ccsc2)n1 | 147.1%
CCn1cnnc1CNC(=O)C1COc2ccc(Cl)cc2C1 (stereo unspecified) | -2.501%
CC1(C)CC(CN2CCC3(CCC(=O)N(CCO)C3)CC2)CCO1 (stereo unspecified) | -24.07%
CCN(CC(C)C#N)C(=O)c1cccc(COc2ccc(C)nc2)c1 (stereo unspecified) | 11.78%
CCCc1nn(C2CCCN(C(C)C)C2=O)c(=O)o1 (stereo unspecified) | -1.45%
CC(=O)NC1CCN(c2cc(-c3ccccc3)nc3c(C)c(C)nn23)C1 (stereo unspecified) | -1.812%
COCCN1CCC(CN(CC2CCCO2)C(=O)C2CCOCC2)CC1 (stereo unspecified) | 95.06%
O=C(NC1CCc2nccn2C1)c1ccc(NC2CC2)nc1 (stereo unspecified) | 9.006%
Cn1cc(CN2C[C@@H]3COC[C@]3(C(=O)N3CCCO3)C2)cn1 | -0.6058%
COCCOc1ncccc1NCc1nc2ccccc2n1C | 92.25%
CCn1cc2c(n1)CN(S(=O)(=O)c1cccnc1)CC2COC.O=C(O)C(F)(F)F (stereo unspecified) | -12.46%
Cc1cnn(CCNCc2c(C)nn(CCO)c2C)c1 | 8.317%
O=C1NC(c2ccccc2)=N[C@@]12CC[C@@H]1CN(CC3CCOCC3)C[C@@H]12 | 10.45%
CC(C)N1CC(C(=O)NCc2ccnc(-n3cccn3)c2)CC1=O (stereo unspecified) | -4.025%
CCSc1ncc(CN(Cc2cnn(C)c2)CC(C)C)cn1 | -10.44%
CC(O)C(=O)N1CCC(c2[nH]ncc2-c2ccccc2)CC1 (stereo unspecified) | 105.3%
O=C(CSc1ccc2c(c1)OCCO2)NS(=O)(=O)c1cc(F)ccc1F | -16.91%

Compound | Percent Effect
CN(C)c1ncccc1CNC(=O)NCc1ccc(Cl)s1 | 103.5%
COc1ccccc1OCCC(=O)N1CCCC1Cn1cc(C)cn1 (stereo unspecified) | -7.788%
Cc1ccc(CN2C[C@@H](C(=O)O)[C@H](c3cccnc3)C2)s1 | -1.112%
O=C(CSCC1CC1)N1C[C@@H]2CC[C@H](C1)N(Cc1ccccn1)C2=O | 4.164%
Cc1ccccc1C(=O)N1C[C@@H]2CCN(c3cccnc3)C[C@@H]2C1.O=C(O)C(F)(F)F | 9.875%
CCn1c(CN2CCCC2)nnc1C1CCN(Cc2cc(C)no2)CC1 | -0.1861%
Cc1cc(C)cc(C(=O)N2CCCC3(CCCC(=O)N3C)C2)c1 (stereo unspecified) | 101%
COCc1nn(C)c2c1CN(C(=O)c1ccno1)CC2 | 7.505%
Cc1ccc(C(=O)N(C)Cc2csc(Br)c2)c(=O)[nH]1 | 125.8%
Cc1cc(C)n(CC2CCCN2Cc2ccc(F)cc2C#N)n1 (stereo unspecified) | -16.28%
Cc1ccc(CNC(=O)NC(C)CCS(C)(=O)=O)cc1F (stereo unspecified) | -1.224%
Cc1ccc(C)c(CC(=O)Nc2cnccc2SCCCO)c1 | 3.451%
O=C(c1cc(C2CC2)nc2onc(-c3ccccc3)c12)N1CC(O)C1 | 1.744%
COCCN1CC(O)CN(C(=O)c2ccc(SC)cc2)CC1=O (stereo unspecified) | 110.7%
Cc1ccc(CN2CCc3c(CN(C)C)n[nH]c3C2)s1.O=C(O)C(F)(F)F.O=C(O)C(F)(F)F | -7.014%
CCS(=O)(=O)N1C[C@H]2CN(Cc3cccc(C)c3)C(=O)[C@H]2C1 | 103%
COCCNC(C)c1ccc(-c2cccnc2)cc1 (stereo unspecified) | -4.646%
CC(C)(C)NCC(=O)N1CCCC(n2ccnc2)C1 (stereo unspecified) | -1.533%
CN(Cc1nccn1C)C(=O)c1cccc(CCC(C)(C)O)c1 | -1.939%
CCCOc1ccc(CNc2cncc(-n3cccn3)n2)cc1 | 92.88%
Cc1cnc2c(C(=O)N(C)Cc3cc(C4CC4)[nH]n3)cnn2c1 | 88.43%
O=C(C1CCOC1)N1C[C@@H]2CCN(C(=O)c3cscn3)[C@@H]2C1 (stereo partly specified) | 85.3%
CCc1noc(-c2cccc(OCC(=O)NC(C)C)c2)n1 | 95.64%
CC(=O)N1CCN(Cc2ccc3c(c2)OCCO3)CC(O)C1 (stereo unspecified) | -5.239%
Cc1cnccc1CN(C)C1CCN(c2ncnc3[nH]cnc23)CC1 | -3.937%
CCc1ncc(C(=O)N(C)Cc2cc(-c3ccncc3)no2)cn1 | -12.94%

Compound | Percent Effect
CCCS(=O)(=O)NC1CCc2c(ccc(=O)n2CC2CC2)C1 (stereo unspecified) | -27.38%
CCc1nc2n(n1)CC(NCc1nc3ccccc3o1)CC2 (stereo unspecified) | -13.4%
CC(=O)N1CCC2(CC1)[C@@H]1CN(C(=O)N(C)C)C[C@@H]1C(=O)N2C | -8.179%
O=C(CN1CCOC(c2ccc(Cl)c(Cl)c2)C1)NCc1ccco1 (stereo unspecified) | -33.51%
N#Cc1ccnc(N2CCN(CC(O)c3ccccc3Cl)CC2)c1 (stereo unspecified) | -8.703%
CCSC1(CNc2ncc(Br)cn2)CCOCC1 | -0.7161%
Cc1ocnc1C(=O)N(C)[C@@H]1CC[C@@H](Oc2ccccc2)[C@@H]1O | 100.2%
CCc1nc(C2CCCN(C(=O)c3ccc(OC)cc3)C2)no1 (stereo unspecified) | 87.64%
COc1ccc(NC(=O)C2CC2)cc1OCc1cccnc1 | -2.646%
CCC1(c2ccc(NS(=O)(=O)c3cccs3)cc2)CCC(=O)NC1=O (stereo unspecified) | 2.702%
Cc1cc(NCCc2nnc(N)s2)nc(-c2cccnc2)n1 | 111.6%
Cc1ccc(NC2CCCN(CCc3ccccc3)C2)nn1 (stereo unspecified) | 81.81%
Cl.FC(F)Oc1ccc(CNCc2cc(Cl)c3c(c2)OCO3)cc1 | -3.122%
Cc1ncsc1CCC(=O)NC1CCN(Cc2cccs2)CC1 | 5.127%
Cn1cccc1C(=O)N1CC[C@H]2[C@H](CO[C@H]2CNS(C)(=O)=O)C1 | -6.617%
CO[C@@H]1CCN(C(=O)Cc2ccsc2)[C@H]1Cc1cccnc1.O=C(O)C(F)(F)F | 94.83%
Cc1ncncc1C(=O)N1CCCC(n2ccnc2C)C1 (stereo unspecified) | 90.56%
CC(C)c1cc(CNC(=O)NCc2cccc(N3CC=CC3)c2)on1 | 1.94%
CC(C)c1cnc(CNc2c(F)cccc2-n2cccn2)o1 | 11.31%
CC(C)c1noc(CNc2ccccc2CC(=O)N(C)C)n1 | 6.812%
N#CCCN(CCN1CCOCC1)Cc1ccc(F)c(Br)c1 | 132.9%
Cc1n[nH]c(C)c1CN(C)C(C(=O)O)c1c(F)cccc1OC(C)C (stereo unspecified) | -15.01%
Cc1cc(CN2CCN(C(=O)c3sccc3C(C)C)CC2)no1 | -0.2452%
